Results taken from PubChem BioAssay (NCI).
Compounds without any hit were thinned out: in the full panel of roughly 83,000, 20% have a hit.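 Testing used 96-well plates and a 48-hour single-concentration exposure. Example: -40 means 40% of the starting cells died.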 Active and inactive are the calls of the source. Rule for the calls: active = growth percent below 10; inactive = the rest.

Tests used:
Assay in all cases: NCI-60 one-dose screen, 48 h (100 = growth as untreated, 0 = no growth, -100 = all killed)
Settings in all cases: 10 µM unless noted
[1] = tested on: DU-145 prostate
[2] = tested on: K-562 leukemia
[3] = tested on: MALME-3M melanoma
[4] = tested on: MDA-MB-231 breast
[5] = tested on: RXF 393 renal
[6] = tested on: SF-268 CNS
[7] = tested on: SF-295 CNS
[8] = tested on: SF-539 CNS
[9] = tested on: UACC-257 melanoma
[10] = tested on: M14 melanoma
[11] = tested on: HCT-15 colon
[12] = tested on: HT29 colon
[13] = tested on: SNB-75 CNS
[14] = tested on: SNB-19 CNS
[15] = tested on: U251 CNS
[16] = tested on: PC-3 prostate
[17] = tested on: SK-MEL-5 melanoma
[18] = tested on: UACC-62 melanoma
[19] = tested on: LOX IMVI melanoma

Measured: growth

COc1cccc2nc(Nc3cccc(NC(=O)c4cc(N5CCOCC5)cc(C(F)(F)F)c4)c3)ccc12
inactive: [1] 59.9% | [2] 45% | [3] 91.3% | [4] 93.3% | [5] 51.4% | [6] 59.9% | [7] 58.4% | [8] 82% | [9] 57.1% | [10] 52.5% | [11] 48.2% | [12] 43.4% | [13] 50.1% | [14] 74.6% | [15] 50.6% | [16] 36.8% | [17] 42.7% | [18] 71.4% | [19] 56%

CC(=O)N(C)c1ccc(Nc2cc(C)[nH]c3ccc4ncnc4c23)cc1
inactive: [1] 46.5% | [2] 29.5% | [3] 82.4% | [4] 87.7% | [5] 41.7% | [6] 55% | [7] 76.5% | [8] 40.7% | [9] 48.2% | [10] 76.9% | [11] 82.5% | [12] 48% | [13] 55% | [14] 58.7% | [15] 49.9% | [16] 50.5% | [17] 51.4% | [18] 62.7% | [19] 36.1%

FC1(F)CCN(Cc2c[nH]c3cc(Cl)ccc23)C[C@H]1CCc1ccccc1
inactive: [1] 65% | [2] 31.4% | [3] 77.1% | [4] 68.9% | [5] 64.3% | [6] 72.1% | [7] 54.5% | [8] 88.6% | [9] 53.2% | [10] 60% | [11] 51% | [12] 26.6% | [13] 40.8% | [14] 68% | [15] 44.5% | [16] 53.3% | [17] 62.7% | [18] 59.9% | [19] 46.9%

CCC(C)C1NC(=O)c2nc(oc2-c2ccccc2)-c2csc(n2)-c2csc(n2)-c2nc(oc2C)-c2coc(n2)CNC(=O)C(C(C)CC)NC1=O (centres undefined)
active: [1] -90.6% | [2] -66.3% | [3] -84.9% | [4] -74.4% | [5] -72.5% | [6] -66.9% | [7] -78.9% | [8] -80.5% | [9] -66.2% | [10] -85.2% | [11] -77.7% | [12] -81.6% | [13] -86.3% | [14] -61.3% | [15] -83.4% | [16] -85.6% | [17] -91.3% | [18] -70.5% | [19] -72.4%

COc1cccc2nc(Nc3cccc(NC(=O)c4ccc(N5CCN(C)CC5)c(C(F)(F)F)c4)c3)ccc12
active: [2] -49.1% | [3] -10.5% | [5] -2.23% | [7] -0.464% | [8] -27.9% | [9] -21.9% | [11] -10.4% | [12] -67.7% | [13] -7.68% | [15] -24.6% | [18] -38.4% | [19] -96.7%
inactive: [1] 29.4% | [4] 29.5% | [6] 35.5% | [10] 10.1% | [14] 48.4% | [16] 22% | [17] 48.8%

CN1CCN(Cc2ccc(NC(=O)c3cnc(F)c(C#Cc4cnc(N)c5ncccc45)c3)cc2C(F)(F)F)CC1
inactive: [1] 30.5% | [6] 28.6% | [7] 48.2% | [9] 13.5% | [11] 14.9% | [13] 32.7% | [14] 52.8% | [15] 20.8% | [16] 29.9%
active: [2] 1.55% | [3] -43.1% | [4] -25.7% | [5] -0.985% | [8] 9.63% | [10] -56.4% | [12] 6.84% | [17] 8.81% | [18] -4.67% | [19] 1.54%

O=C1c2ccccc2C(=O)c2c1oc1ccc3ccccc3c21
inactive: [1] 85.7% | [2] 101% | [3] 27.8% | [4] 60% | [5] 88.2% | [6] 76.7% | [7] 93.7% | [8] 78.3% | [9] 77.7% | [10] 57.1% | [11] 65% | [12] 106% | [13] 93.3% | [14] 90% | [15] 81.1% | [16] 72.3% | [17] 17.3% | [18] 84.2% | [19] 41.9%

F
active: [3] -28.9% [6.87 mM] | [4] 5.12% [6.87 mM] | [7] 2.46% [6.87 mM] | [8] -13% [6.87 mM] | [9] 0.483% [6.87 mM] | [10] -23.4% [6.87 mM] | [12] 1.64% [6.87 mM] | [17] -66.1% [6.87 mM] | [18] -74.4% [6.87 mM] | [19] 1.06% [6.87 mM]
inactive: [1] 49.5% [6.87 mM] | [2] 60.9% [6.87 mM] | [5] 23.9% [6.87 mM] | [6] 40.9% [6.87 mM] | [11] 57.4% [6.87 mM] | [13] 11.4% [6.87 mM] | [14] 41.2% [6.87 mM] | [15] 17% [6.87 mM] | [16] 33% [6.87 mM]

COc1c(B(O)O)cccc1-c1nc2ccc3[nH]ncc3c2c2c1CCCC2
active: [5] -15.8% | [8] 0.769% | [13] -2.29% | [19] -15.4%
inactive: [1] 11.1% | [2] 38.5% | [3] 82.6% | [4] 25.2% | [6] 23.2% | [7] 34.8% | [9] 34% | [10] 58.1% | [11] 25.4% | [12] 37.9% | [14] 12.5% | [15] 13.2% | [16] 18.4% | [17] 42.3% | [18] 26.6%

O=C1Cc2c([nH]c3ccc([N+](=O)[O-])cc23)-c2ccccc2N1
inactive: [4] 29.6% | [5] 16% | [6] 10.8% | [7] 18.7% | [9] 17.3% | [10] 16.8% | [14] 20.8% | [18] 11.4%
active: [1] 4.56% | [2] 3.25% | [3] 8.75% | [8] -37% | [11] 5.02% | [12] 4.95% | [13] -7.52% | [15] 8.97% | [16] 9.61% | [17] -47.2% | [19] 9.02%

CC1(C)CC[C@]2(C(=O)N3CCNCC3)CC[C@]3(C)C(=CC[C@@H]4[C@@]5(C)CCC(=O)C(C)(C)[C@@H]5CC[C@]43C)[C@@H]2C1
inactive: [1] 109% | [2] 109% | [3] 112% | [4] 112% | [5] 115% | [6] 100% | [7] 99.5% | [8] 101% | [9] 106% | [10] 109% | [11] 105% | [12] 107% | [13] 91.6% | [14] 98% | [15] 105% | [16] 101% | [17] 102% | [18] 98.9% | [19] 95.7%

CN(C)c1ccc(/C=N/Nc2nnc3n2N=C(c2ccc(Cl)cc2)CS3)cc1
inactive: [1] 100% | [2] 79% | [3] 128% | [4] 101% | [5] 69.7% | [6] 97.8% | [7] 101% | [8] 103% | [9] 106% | [10] 100% | [11] 92.5% | [12] 105% | [13] 96.3% | [14] 89.6% | [15] 95% | [16] 82.1% | [17] 92.1% | [18] 98.6% | [19] 98.8%

COc1ccc2[nH]c(C(=O)OCc3ccc4c(Br)cc(Br)c(O)c4n3)cc2c1
inactive: [7] 72.3% | [14] 43.1%
active: [1] -94.6% | [2] 1.4% | [3] -79.6% | [4] -73.6% | [5] -89.2% | [6] -70.8% | [8] -91.9% | [9] -72.8% | [10] -64.1% | [11] -62.1% | [12] -73.6% | [13] -75.5% | [15] -28.3% | [16] -64.9% | [17] -89.6% | [18] -79.5% | [19] -95.4%

CC(C)[C@H](CN)NC[C@H](C)NS(=O)(=O)c1ccc(C(C)(C)C)cc1
inactive: [1] 105% | [2] 85.7% | [3] 97.8% | [4] 117% | [5] 89.9% | [6] 93.5% | [7] 104% | [8] 96.9% | [9] 96.4% | [10] 97.3% | [11] 99.3% | [12] 65.5% | [13] 84.2% | [14] 111% | [15] 87.1% | [16] 83.5% | [17] 86.8% | [18] 111% | [19] 99.9%

CN1CCN(Cc2ccc(NC(=O)c3ccc(C#N)c(C#Cc4cnc(N)c5ncccc45)c3)cc2C(F)(F)F)CC1
active: [2] -5.03% | [3] -52% | [4] -2.17% | [9] -20.1% | [10] 3.5% | [11] 1.93% | [12] 4.28%
inactive: [1] 28.8% | [5] 41.9% | [6] 94.1% | [7] 103% | [8] 54.5% | [13] 112% | [14] 115% | [15] 55.6% | [16] 81.1% | [17] 87% | [18] 58.8% | [19] 82.5%

Nc1ccc(N(O)/C=C2\C=CC=CC2=O)cc1N
inactive: [1] 121% | [2] 93.5% | [3] 101% | [4] 85.9% | [5] 98.2% | [6] 107% | [7] 112% | [8] 101% | [9] 98.7% | [10] 101% | [11] 87% | [12] 172% | [13] 104% | [14] 102% | [15] 94.1% | [16] 69.6% | [17] 76.3% | [18] 66.1% | [19] 48.8%
